DT40 TDP1 CPT – growth inhibition of DT40 Tdp1-/-;hTDP1 cells with camptothecin (screen for TDP1 inhibitors) | 12% of 420,000 active | Potency, µM (titrated, usually from 46.2 µM), for the others: top-dose activity change, negative = growth inhibition, usual class: inhibitors | chicken DT40 Tdp1-/-;hTDP1 cells + 20 nM CPT, ATP luminescence, 48 h | AID 686979; further: potency means the concentration at half of the fitted maximal effect; nearly all actives have a fitted effect of over 55% in size
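Chicken DT40 Tdp1-/- cells stably complemented with human TDP1 were seeded at 400 cells/well in medium containing 20 nM camptothecin, exposed to pin-transferred compounds, and grown at 37 °C for at least 48 hr. Viability was read as ATP luminescence.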
TDP1 inh – inhibitors of human tyrosyl-DNA phosphodiesterase TDP1; Q9NUW8; recombinant TDP1, AlphaScreen DNA substrate cleavage; Potency, µM (highest dose often 130 µM), without a hit: at the highest dose activity change, negative = inhibition, most hits filed as inhibitors; 0.28% of 350,000 active; further: potency means the concentration at half of the fitted maximal effect; nearly all actives have a fitted effect of over 40% in size
Target sequence (Q9NUW8 whole entry, looked up): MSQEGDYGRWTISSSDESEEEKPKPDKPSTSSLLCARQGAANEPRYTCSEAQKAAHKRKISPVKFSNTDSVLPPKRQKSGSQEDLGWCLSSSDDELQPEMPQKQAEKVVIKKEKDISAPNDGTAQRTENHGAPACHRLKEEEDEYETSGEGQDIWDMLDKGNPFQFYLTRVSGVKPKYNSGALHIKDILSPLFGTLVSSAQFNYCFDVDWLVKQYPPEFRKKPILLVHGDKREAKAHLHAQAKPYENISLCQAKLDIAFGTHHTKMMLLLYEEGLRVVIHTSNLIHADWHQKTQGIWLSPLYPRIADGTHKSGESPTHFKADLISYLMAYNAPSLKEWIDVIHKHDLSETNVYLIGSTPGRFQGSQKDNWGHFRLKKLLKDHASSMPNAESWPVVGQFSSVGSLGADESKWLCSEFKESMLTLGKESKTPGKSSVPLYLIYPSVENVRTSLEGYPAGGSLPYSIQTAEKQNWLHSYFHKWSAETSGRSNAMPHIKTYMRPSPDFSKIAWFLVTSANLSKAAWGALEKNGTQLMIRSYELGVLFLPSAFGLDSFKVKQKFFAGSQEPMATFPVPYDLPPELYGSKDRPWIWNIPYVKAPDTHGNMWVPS
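Tdp1 1 nM final; 15 min RT w/ cpd; substrate 15 nM, 5 min; beads 10 ug/ml, 10 min; AlphaScreen read. Neg ctrl: no enzyme.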
IL1B secr inh – inhibitors of inflammasome signaling (IL-1 beta secretion); THP-1 LPS/ATP IL-1B secretion, AlphaLISA, 16 h; active compounds read low; activity change, % at 57.5 µM; 4.7% of 360,000 active; in the data active means activity change below about -50%; inconclusive means mostly about -30% to -49%
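THP-1 cells pretreated 1 hr with compounds (up to 57.5 uM final), then stimulated with LPS (250 ng/mL final) plus ATP (1.25 mM final); secreted IL-1B measured by AlphaLISA after 16 hr, decreased signal indicating inhibition.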
Giardia killer – Giardia lamblia killing. Giardia lamblia trophozoite viability. activity change, % at 7.66 µM, hits read low. 0.15% of 340,000 active; in the data active means activity change below about -80%; inconclusive means between about -30% and that limit;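 further: parasites exposed to compound for two days anaerobically before the ATP read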
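Compounds were tested on trophozoites seeded at 100 cells/well and held 48 hrs at 37 deg C anaerobically. An ATP-based luminescent kit measured the remaining live cells.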
ELG1 DNA repair – blocks ELG1-dependent DNA repair in HEK293T cells; HEK293T ELG1-luciferase reporter, luminescence, 16 h; DNA damage induced by 5-fluorouridine; Potency, µM (series often up to 46.1 µM), inactives show top-dose activity change, negative = inhibition, most hits filed as inhibitors; 2.3% of 330,000 active; further: potency means the concentration at half of the fitted maximal effect; nearly all actives have a fitted effect of over 55% in size
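Cells (2,000 per well) received 5-fluorouridine plus test compound or DMSO and were incubated 16 hr at 37 °C, 5% CO2. Luciferase activity was read by luminescence 30 min after ONE-Glo addition; signal suppression marked inhibition of damage-induced ELG1 function.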
DT40 TDP1 no CPT – qHTS for Inhibitors of human tyrosyl-DNA phosphodiesterase 1 (TDP1): qHTS in cells in absence of CPT. DT40 Tdp1-/- hTDP1 cells, no CPT, ATP luminescence, 48 h. Potency, µM (series often up to 46.2 µM), for the others: at the highest dose activity change, negative = growth inhibition, actives largely listed as inhibitors. 15% of 420,000 active; further: potency means the concentration at half of the fitted maximal effect; nearly all actives have a fitted effect of over 55% in size
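Compound effects on proliferation are scored in DT40 Tdp1-/-;hTDP1 cells in the absence of CPT. ATP levels (CellTiter-Glo luminescence) are recorded after a ≥48 hr, 37 °C incubation.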
* = called active by the depositor; u = inconclusive; x = no result given; [ ] = dose if it differs, or a comment. The list is not random: actives were taken first. Their share in the collection is about 19%. Unless noted, the call rests on the fitted dose curve; in most records, active means well fitted curve in the direction sought with a large enough effect; inconclusive means small, poorly fitted or top-dose-only effect, or another doubt; inactive means no such curve, though single readings can be large; an effect the other way counts as inactive or inconclusive. On the % scale 0 is the no-effect control and ±100 the full control effect.

SMILES	DT40 TDP1 CPT	TDP1 inh	IL1B secr inh	Giardia killer	ELG1 DNA repair	DT40 TDP1 no CPT
CCOCCOc1nc(C)cc(C)c1S(=O)(=O)c1ccccc1C	-4%	6%	-3	17	-1%	u
O=C(COc1ccc2c3c(c(=O)oc2c1)CCC3)Nc1ccc(CCO)cc1	-23%	40µM*	-53*	-23	-8%	8%
O=C(NNC(=S)Nc1ccc(F)c(Cl)c1)c1ccccc1Br	u	11%	-62*	-13	u	u
NS(=O)(=O)c1ccc(Nc2ccc3cc(S(=O)(=O)N4CCCCC4)ccc3n2)cc1	u	-3%	u	21	-8%	u
CCC(=O)Nc1nnc(SCC(=O)Nc2ccc3c(c2)OCO3)s1	u	0%	3	-3	-16%	u
O=[N+]([O-])c1ccccc1CSc1ccccn1	-11%	4%	-63*	-16	3%	2%
COC(=O)Cn1c(=O)c2c(nc3n2CCCN3CCc2ccccc2)n(C)c1=O	-25%	x	11	7	u	u
CC1CCN(C(=O)c2cc(S(=O)(=O)N3CCOCC3)ccc2N2CCCC2)CC1	-19%	1%	-29	-16	12%	u
CC(=O)c1ccc(NC(=O)c2cn(-c3ccccc3)nc2-c2ccc(Br)cc2)cc1	u	-6%[12.3 µM]	x	x	x	u
CCn1c2c(c(=N)c3c1CCC3)CCC2	-7%	1%	-13	-5	0%	-6%
CCC(=O)Nc1ccc2nc(SCC(=O)N3CCCC3)sc2c1	-17%	7%	11	-2	u	-13%
c1ccc(OCCNc2ccn3nc(-c4ccc(OCCN5CCOCC5)cc4)cc3n2)cc1	9.2µM*	x	-11	x	x	16µM*
CCc1nnc(NC(=O)CSc2nnc(C)c(=O)n2N)s1	27%	3%	25	u	1%	11%
COc1ccc(S(=O)(=O)N2CCCCCC2)cc1C(=O)N1CCN(c2ccc(F)cc2)CC1	u	x	u	0	x	21µM*
COc1ccccc1CNC(=O)CCc1ccccc1	u	x	5	20	-3%	18µM*
O=C(NCCc1ccccc1Cl)c1ccc2c(c1)nc1n2CCCCC1	u	8%	x	x	x	u
C=CCn1c(C)cc(C(=O)COC(=O)c2ccc3c(c2)NC(=O)CS3)c1C	u	6%	u	-28	u	16µM*
CCOc1ccc(NS(=O)(=O)c2ccc(-c3cc(C)no3)s2)cc1	u	5%	x	x	x	18µM*
COc1ccc(NC(=O)N(Cc2ccc(C)cc2)Cc2ccccn2)c(OC)c1	26µM*	x	14	19	x	u
O=S(=O)(NCCc1csc2nc(-c3ccc(Cl)cc3)nn12)c1ccc2c(c1)OCCO2	15µM*	5%	x	x	x	9.2µM*
Cc1csc(NC(=O)c2ccc(C)o2)n1	-5%	5%	10	5	u	-13%
O=C(c1sccc1-c1ccccc1)N1CCN(S(=O)(=O)c2ccccc2F)CC1	15µM*	1%[0.505 µM]	5	4	-13%	u
O=C(NCCCc1ccc(F)cc1)C1CCC(=O)N(CC2CCCCC2)C1 (stereo not given)	u	3%	-2	2	-3%	u
CN1/C(=C\C(=S)NC(=O)c2cccc(Br)c2)C(C)(C)c2ccccc21	9.2µM*	11%	-27	3	u	5.2µM*
CC(C)[C@@H]1CC[C@@H](C)C[C@H]1OC(=O)c1ccccc1O	7%	x	x	x	x	-1%
CCC(C)Sc1ccc([C@@H]2[C@H]3C(=O)N(CC)C(=O)[C@H]3[C@]3(C(=O)OC)CCCCN23)cc1 (stereo not given in full)	u	0%	-10	2	-27%	16µM*
O=C(CSc1nnc(-c2ccco2)n1Cc1ccco1)NCc1ccccc1	0%	-5%	-25	12	-11%	-21%

Assay outcomes from PubChem.
